Measurements reported in the supplement of paper PMC10811239.

system: LEGO organoid PTN (PTEN-/-; TP53-/-; NF1-/-); assay: bioluminescence (viable cell) signal fold change after vs before treatment, normalised to DMSO (ratio); higher = more tumour cell growth / less inhibition; conditions: 10 µM; treatment time 6 days
Method: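 Luc2-labelled iPSC-derived glioblastoma-like organoids (LEGOs, genotypes PT = PTEN-/-;TP53-/-, PTCC = plus CDKN2A/B-/-, PTN = plus NF1-/-) were treated with 10 uM drug for 6 days (applied every other day) at 37 C. Bioluminescence imaging was done before treatment and 2 days after the last dose. BLI signals were normalised to the DMSO control on the same day and then to the pre-treatment signal (N=3).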

Row | Structure (SMILES) | bioluminescence
1 | CC(C)(C)c1cc(C(C)(C)C)c(NC(=O)c2c[nH]c3ccccc3c2=O)cc1O [Ivacaftor] | 0.603
2 | Cc1ccccc1C(OCCN(C)C)c1ccccc1.O=C(O)CC(O)(CC(=O)O)C(=O)O (centres undefined) [Orphenadrine Citrate] | 0.98
3 | CCCCCCCCCCC[C@@H](C[C@@H]1OC(=O)[C@H]1CCCCCC)OC(=O)[C@H](CC(C)C)NC=O [Orlistat] | 1.32
4 | CCN(CC)CC(=O)Nc1c(C)cccc1C [Xylocaine] | 1.22
5 | CC(=O)OCC(=O)[C@@]1(O)CC[C@H]2[C@@H]3CCC4=CC(=O)C=C[C@]4(C)[C@H]3[C@@H](O)C[C@@]21C [Prednisolone-21-acetate] | 0.956
6 | C[C@H]1C[C@@H]2[C@H]([C@@H](O)C[C@@]3(C)[C@H]2CC[C@]3(O)C(=O)CO)[C@@]2(C)C=CC(=O)C=C12 [Methylprednisolone] | 1.17
7 | CC(C(=O)O)c1ccc(-c2ccccc2)c(F)c1 (centres undefined) [Flurbiprofen] | 1.47
8 | N#Cc1ccc2[nH]cc(CCCCN3CCN(c4ccc5oc(C(N)=O)cc5c4)CC3)c2c1 [Vilazodone] | 0.898
9 | NC(=O)c1ncn([C@@H]2O[C@H](CO)[C@@H](O)[C@H]2O)n1 [Ribavirin] | 0.822
10 | CCN(CC)CCNC(=O)c1cc(Cl)c(N)cc1OC [5-Chloro-2-methoxyprocainamide] | 1.62
11 | CN[C@H]1CC[C@@H](c2ccc(Cl)c(Cl)c2)c2ccccc21.Cl [Sertraline hydrochloride] | 1.32
12 | CC/C(=C(/CC)c1ccc(O)cc1)c1ccc(O)cc1 [Diethylstilbestrol] | 2.47
13 | Nc1ncn([C@H]2C[C@H](O)[C@@H](CO)O2)c(=O)n1 [Decitabine] | 1.09
14 | CCC(CC)O[C@@H]1C=C(C(=O)O)C[C@H](N)[C@H]1NC(C)=O [Oseltamivir acid] | 1.58
15 | CO[C@H]1/C=C/O[C@@]2(C)Oc3c(C)c(O)c4c(O)c(c(/C=N/N5CCN(C6CCCC6)CC5)c(O)c4c3C2=O)NC(=O)/C(C)=C\C=C\[C@H](C)[C@H](O)[C@@H](C)[C@@H](O)[C@@H](C)[C@H](OC(C)=O)[C@@H]1C [Rifapentine] | 1.39
16 | Cl.OC[C@H]1NC[C@H](O)[C@@H](O)[C@H]1O [Migalastat hydrochloride] | 0.719
17 | C[C@]12CCC3=C4CCC(=O)C=C4CC[C@H]3[C@@H]1CC[C@@]2(O)CC#N [Dienogest] | 0.658
18 | Cc1cc(NS(=O)(=O)c2ccc(N)cc2)no1 [Sulfamethoxazole] | 1.8
19 | Cl.Cc1ccsc1\C(=C\CCN1CCC[C@H](C1)C(O)=O)c1sccc1C [Tiagabine hydrochloride] | 0.83
20 | CC(C)Nc1cccnc1N1CCN(C(=O)c2cc3cc(NS(C)(=O)=O)ccc3[nH]2)CC1.CS(=O)(=O)O [Delavirdine mesylate] | 1.76

Row | Structure (SMILES) | bioluminescence
21 | COc1ccccc1OCC(O)COC(N)=O (centres undefined) [Methocarbamol] | 2.82
22 | O=C(CCCCCCC(=O)Nc1ccccc1)NO [Vorinostat] | 0.384
23 | C/C=C(/C)C(=O)O[C@H]1C(C)=C[C@]23C(=O)[C@@H](C=C(CO)[C@@H](O)[C@]12O)[C@H]1[C@@H](C[C@H]3C)C1(C)C [Ingenol Mebutate] | 2.33
24 | CS(=O)(=O)CCNCc1ccc(-c2ccc3ncnc(Nc4ccc(OCc5cccc(F)c5)c(Cl)c4)c3c2)o1 [Lapatinib] | 1.93
25 | O=C(O)c1cccnc1 [Niacin] | 1.59
26 | CO/N=C(\C(=O)N[C@@H]1C(=O)N2C(C(=O)[O-])=C(COC(C)=O)CS[C@H]12)c1csc(N)n1.[Na+] [Cefotaxime sodium] | 0.707
27 | Nc1nc2ccc(OC(F)(F)F)cc2s1 [Riluzole] | 1.01
28 | CC(C)Oc1ccc(-c2nc(-c3cccc4c3CC[C@@H]4NCCO)no2)cc1C#N [Ozanimod] | 0.741
29 | CCN1CCN(C(=O)N[C@@H](C(=O)N[C@@H]2C(=O)N3[C@@H]2SC(C)(C)[C@@H]3C(=O)[O-])c2ccccc2)C(=O)C1=O.[Na+] [Piperacillin sodium salt] | 0.935
30 | CC(=O)c1c(C)c2cnc(Nc3ccc(N4CCNCC4)cn3)nc2n(C2CCCC2)c1=O.O=S(=O)(O)CCO [Palbociclib Isethionate] | 1.14
31 | CS(=O)(=O)c1cccc(C[C@H](NC(=O)c2c(Cl)cc3c(c2Cl)CCN(C(=O)c2ccc4ccoc4c2)C3)C(=O)O)c1 [Lifitegrast] | 0.439
32 | O=NN(CCCl)C(=O)NC1CCCCC1 [Lomustine] | 1.92
33 | NC(=O)c1cn(Cc2c(F)cccc2F)nn1 [Rufinamide] | 1
34 | CNC(=O)c1cc(Oc2ccc(NC(=O)Nc3ccc(Cl)c(C(F)(F)F)c3)cc2)ccn1 [Sorafenib] | 0.285
35 | CN(C)CCC[C@@]1(c2ccc(F)cc2)OCc2cc(C#N)ccc21.O=C(O)C(=O)O [Escitalopram Oxalate] | 0.956
36 | CN1CCN2c3ncccc3Cc3ccccc3C2C1 (centres undefined) [Mirtazapine] | 0.789
37 | CCCCCCCCCC(=O)OCCN1CCN(CCCN2c3ccccc3Sc3ccc(C(F)(F)F)cc32)CC1 [Fluphenazine decanoate] | 0.964
38 | CCc1cc2c(cc1N1CCC(N3CCOCC3)CC1)C(C)(C)c1[nH]c3cc(C#N)ccc3c1C2=O.Cl [Alectinib hydrochloride] | 1.36
39 | NC(CO)(CO)CO.O=C(c1ccccc1)c1ccc2n1CCC2C(=O)O (centres undefined) [Ketorolac tromethamine salt] | 2.19
